Source: article PMC5540273 (PLoS ONE, 2017)

Experiments:
Details in all cases: concentration: 1 μM, replicates: in singlicate; n = 1
[1] = test system: T1, ASK2
T1 construct: gene MAP3K6

[2] = test system: AURKA
[3] = test system: AURKB
[4] = test system: AURKC
[5] = test system: AXL
[6] = test system: T2, BIKE
T2 construct: gene BMP2K

[7] = test system: BLK
[8] = test system: BMPR1A
[9] = test system: BMPR1B
[10] = test system: BMPR2
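Further: KINOMEscan kinase panel screen.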

| SMILES | %Inh [1] [%] | %Inh [2] [%] | %Inh [3] [%] | %Inh [4] [%] | %Inh [5] [%] | %Inh [6] [%] | %Inh [7] [%] | %Inh [8] [%] | %Inh [9] [%] | %Inh [10] [%] |
| --- | --- | --- | --- | --- | --- | --- | --- | --- | --- | --- |
| O=C(Nc1cccc(Oc2ccc3nc(NC(=O)C4CC4)cn3n2)c1)c1ccccc1C(F)(F)F | 0 | 89 | 92.8 | 77 | 75 | 79 | 25 | 0 | 0 | 0 |
| Cc1ccc(C(=O)N2CC[C@@H](O)C2)cc1-n1c(C)cc(OCc2ccc(F)cc2F)c(Br)c1=O | 0 | 0 | 0 | 0 | 0 | 0 | 70 | 0 | 54 | 0 |
| O=C(Nc1ccccc1F)NC1CCN(c2ccnc(Nc3ccc(F)cc3)n2)CC1 [GSK1379800] | 17 | 15 | 0 | 54 | 15 | 39 | 0 | 8 | 0 | 12 |
| Cl.Cl.NCC(NC(=O)c1cc(-c2ccccc2)c(-c2ccnc3[nH]ccc23)s1)c1ccccc1 (centres unmarked) [GSK1321561] | 1 | 33 | 0 | 69 | 46 | 79 | 58 | 4 | 0 | 0 |
| COc1cc(Nc2ncc3c(C)nc(-c4cc5ccccc5[nH]4)n3n2)cc(OC)c1OC [GW869516] | 0 | 0 | 1 | 26 | 26 | 9 | 60 | 22 | 0 | 0 |
| O=C(O)C(F)(F)F.O=C(O)C(F)(F)F.O=c1[nH]ccc2nc(N[C@@H]3CCCNC3)nc(Nc3ccc(S(=O)(=O)N4CCOCC4)cc3)c12 [GSK2177277] | 19 | 96.8 | 97.6 | 100 | 99.9 | 100 | 95.6 | 0 | 90.8 | 98.6 |
| Cl.NC(=O)c1cccc(Nc2nccc(Nc3ccc(Oc4c(Cl)cccc4Cl)c(Cl)c3)n2)c1 [GW659009] | 0 | 0 | 17 | 43 | 5 | 56 | 45 | 100 | 0 | 0 |
| Cl.Cl.NCC(C(=O)Nc1cc(Br)c(-c2ccnc3[nH]ccc23)s1)c1ccccc1 (centres unmarked) [GSK1269851] | 26 | 81 | 9 | 53 | 57 | 99.8 | 0 | 78 | 0 | 30 |
| Cl.Cl.NCC(NCc1ccc(-c2ccnc3[nH]ccc23)s1)c1ccccc1 (centres unmarked) [GSK1321565] | 0 | 47 | 79 | 97.2 | 95.1 | 100 | 0 | 0 | 0 | 3 |
| Nc1n[nH]c2cnc(-c3ccccc3)cc12 [SB-642124] | 0 | 4 | 32 | 100 | 0 | 99.4 | 0 | 0 | 53 | 33 |
| Cc1ccc(C(=O)Nc2ccc(Nc3ccnc4cc(-c5nccs5)ccc34)cc2O)cc1.Cl [GW494702] | 0 | 100 | 91.3 | 61 | 9 | 9 | 97 | 0 | 0 | 12 |
